Several values for one entry are separate records, joined by “and”; a condition that tells them apart may be missing. Equal values may be shown once. The whole screen tested about 300,000 compounds, of which about 2,500 (0.83%) were called active. Cut-off read from the data, not from the text of the source: active = inhibition above about 60%; inconclusive = no clear call, values can overlap the other calls; inactive = below that. This excerpt belongs to a sample that is enriched for actives.
Assay: MLPCN primary screen, SNCA 5' untranslated region (AID 1813);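 note: H4 neuroglioblastoma cells stably carrying SNCA 5'UTR luciferase fusion; 0% = DMSO wells and 100% = positive control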
Settings: alpha-synuclein 5'UTR reporter, inhibitor activity; stronger effect = higher value; tested at 7.5 µM

inhibition, inactive:
CNC[C@H](CC1CCCCC1)NC[C@H](NCCC1CCCC1)[C@H](C)O -34.1%, CC(C)CNC(=O)COC(=O)c1ccccc1OCC(=O)Nc1ccc(Br)cc1 1.89%, CCOc1ccccc1NC(=O)Cc1cccs1 19.4%, O=C1[C@H]2[C@@H](c3ccc(F)cc3)N3C(=O)N(c4ccc(C(F)(F)F)cc4)C(=O)[C@@]3(Cc3ccccc3)[C@H]2C(=O)N1C1CCCCC1 -4.59%, O=C(c1ccc(OC2CCN(Cc3ccccn3)CC2)cc1)N1CCCCCC1 3.78%, Cc1cc(N/N=C\c2ccc(Br)cc2)nc(-n2nc(C)cc2C)n1 25%, C=CCn1c(CCNC(=O)c2ccccc2F)nnc1SCC(=O)Nc1ccc(OC)cc1 -21.5%, CCOC(=O)c1ccc(NNC(C)=O)c([N+](=O)[O-])c1 -28%, COc1ccc(CNC(=O)CSc2n[nH]c(N)n2)cc1OC 4.62%, O=C(C[n+]1ccc2c(c1)nnn2-c1ccccc1)c1ccc(Cl)cc1 9.87%, Cc1ccc2nc(SC(C)C(=O)NCc3ccco3)[nH]c2c1 (centres undefined) 30%, Cc1cc(C(=O)N/N=C/c2cc([N+](=O)[O-])cc(C)c2O)n[nH]1 -3%, Cc1ccc(CNC(=O)c2ccc3c(c2)S(=O)(=O)c2ccccc2C3=O)cc1 5.46%, C/C=C/c1ccc(OCC(=O)OCC(=O)Nc2c(C)nn(-c3ccccc3)c2C)c(OC)c1 3.02%, COCCN1C(=O)C(=O)/C(=C(/O)c2ccc(S(=O)(=O)N3CCOCC3)cc2)C1c1ccc(OC)c(OC)c1 (centres undefined) 0.0342%, CCOC(=O)C1=C(C)Nc2nc3ccccc3n2C1c1cccs1 (centres undefined) 31.1%, O=C(Cn1c[n+](CC(=O)c2ccc([N+](=O)[O-])cc2)cn1)c1ccc([N+](=O)[O-])cc1 1.61% and -7.59%, CSc1nnc2ccc(-c3ccc(C)cc3)nn12 16.4%, Cc1ccc2nc(-c3ccncc3)cc(C(=O)Nc3ccc4c(c3)OCCO4)c2c1 47.2%, O=C(c1ccc(F)cc1)N1CCC(n2nnc3ccccc32)CC1 6.11%, O=C(C1CCCO1)N1CCC(c2nc3ccccc3[nH]2)CC1 (centres undefined) -15.4%, COc1ccc(CCn2c(=N)c(C(=O)NCC3CCCO3)cc3c(=O)n4cccc(C)c4nc32)cc1OC (centres undefined) -9.36%, Cc1nc2ccccn2c1C(=O)NN=C1CCN(C)CC1 18%, Cc1onc(-c2ccccc2Cl)c1C(=O)OCC(=O)c1ccccc1 12.5%, CCc1nc2cccnc2n1-c1ccc(C(=O)O)cc1 -14.6%, CC(C)C(=O)N1CCN(c2nc(-c3ccccc3)c3c(c2C#N)CC(C)(C)OC3)CC1 -10.5%, N#Cc1cnn2cc(CCN3CCOCC3)c(-c3ccc(F)cc3)nc12 17%, O=c1c2cc(-c3ccccc3)sc2nc2n1N=C(c1cccs1)CS2 -105%, Cc1c(NC(=O)c2c([N+](=O)[O-])cnn2C)c(=O)n(-c2ccccc2)n1C 3.28%, O=C(NCCc1ccccc1)C(=O)NCC1OCCN1S(=O)(=O)c1cccs1 (centres undefined) 2.43%, CCOC(=O)N1CCN(C(=O)C(=O)Nc2sc3c(c2C#N)CC(C)(C)OC3)CC1 -17.6%, O=C(Cc1ccc(-n2c(=O)c3sccc3n(Cc3ccc(F)cc3)c2=O)cc1)NCc1ccco1 11.3%, O=C(N/N=C/c1ccc(OC(=O)c2ccccc2Cl)cc1)c1ccc(O)cc1 -1.64%, COc1ccc(C/C(C)=N/NC(=O)c2ccncc2)cc1 6.51%, O=C(O)C1CCN(C(=O)c2cc(F)cc3c2OCOC3)CC1 19.4%, Cc1ccc(S(=O)(=O)CCC(=O)Nc2nnc(CC(C)C)s2)cc1 -17%, COc1ccccc1N1CCN(C(=O)c2cc(=O)c3cc(C)ccc3o2)CC1 -36.8%, O=c1c([N+](=O)[O-])cc(C(F)(F)F)cn1Cc1cccc(Cl)c1 17.2%, COc1ccc(CN(C)C(C)C(=O)NC2CCCc3ccccc32)cc1 (centres undefined) 8.59%, CC1(C(=O)N/N=C/c2cc3c(cc2Br)OCO3)CC1(Br)Br (centres undefined) 4.98%, CCCc1cc(=O)[nH]c(SCC(=O)OCc2ccccc2)n1 13.7%, Cc1c(C(=O)N2CCCc3ccccc32)oc2ccccc12 -96.2%, COc1cc2c(cc1OC)C(C)N(S(=O)(=O)c1cnc(Cl)c(Cl)c1)CC2 (centres undefined) 36.4%, CN(NC(=O)c1ccccc1F)c1nc(C(F)(F)F)nc2ccccc12 39.8%, COc1cc(OC)cc(C(=O)NC2CCN(C(=O)N3c4ccccc4Sc4ccccc43)CC2)c1 47.3%, C=CCOc1ccc(/C=C/C(=O)OCC(=O)NC(C)c2ccc(F)cc2)cc1 (centres undefined) 5.96%, CCCCn1c(=O)c(C(C)=O)c(O)c2ccccc21 -6.66%, CCc1cc(-c2nnc(SCC(=O)NC3CC3)n2C)cs1 -4.18%, Cc1c(C(=O)N2CCCc3ccccc32)sc2nc(-c3ccccc3)cn12 -83.5%, Cn1cc(CNC(=O)c2ccc(OC3CCN(Cc4ccccn4)CC3)cc2)cn1 14.6%, S=c1[nH]c(-c2cccs2)cn1-c1ccccc1 -60.3%, CC(C)n1c(CN2CCN(Cc3ccccc3)CC2)nc2ccccc21 9.23%, Cc1ccccc1-c1ccc(Nc2ccc(C(=O)N3CCOCC3)cc2)nn1 10.1%, CCNC(=S)N1CCC(c2nc3cc(C)c(C)cc3[nH]2)CC1 -15.5%, CC(C)(C)C(=O)Nc1ccc(-c2cn3cccnc3n2)cc1 -130%, NS(=O)(=O)c1cccnc1Nc1cccc(Cl)c1 -2.47%, COC(=O)c1cc(=O)n(-c2c(Cl)cc(C(F)(F)F)cc2Cl)[nH]1 29.3%, CCOC(=O)c1ccccc1C(=O)N1CCOCCOCCOCC1 7.43%, O=C(NCCN1CCOCC1)c1ccc(/C=C2\Sc3ccccc3N(Cc3ccc(F)cc3)C2=O)cc1 14%, O=C(Oc1cccc(N2C(=O)C3C4c5ccccc5C(c5ccccc54)C3C2=O)c1)c1ccco1 (centres undefined) 2.5%, Cc1cc(OC(=O)c2ccccc2Cl)ccc1N1C(=O)CCC1=O -3.87%, CC1CCCN(S(=O)(=O)c2ccc(C(=O)Nc3nnc(-c4ccncc4)o3)cc2)C1 (centres undefined) -13.6%, COc1cc2cc(C(=O)N/N=C/c3cccc(OC)c3OC)[nH]c2cc1OC 22.3%, CC(C)(C)c1ccc(C(=O)NCc2ccco2)cc1 -180%, O=C1CCCC2=C1C(c1cccs1)n1nc(SCc3ccccc3)nc1N2 (centres undefined) 37.2%, Cc1ccc(SCc2c(C(=O)N/N=C/c3cccnc3)nnn2-c2nonc2N)cc1 -2.9%, O=C(Nc1ccc(NC(=O)c2ccccc2F)cc1)c1ccccc1F -42.3%, CN(CC(=O)NNC(=O)CNC(=O)c1ccccc1Cl)S(=O)(=O)c1ccc(Cl)cc1 -12.7%, Cc1ccc(C(NC(=O)N2CCCC2)C(Cl)(Cl)Cl)cc1F (centres undefined) 25.2%, O=C(NCC(=O)N(c1ccccc1)C(C(=O)NCC1CCCO1)c1ccccc1)c1cccs1 (centres undefined) 15.4%, CCOC(=O)CSC1=C(C#N)C(c2ccco2)C(C(=O)OCc2ccccc2)=C(C)N1 (centres undefined) 10.5%, CCCOC1CCCN(C(=O)c2cc(COc3cncc(Cl)c3)on2)C1 (centres undefined) -219%

inhibition, active:
CSc1nc(-c2ccccc2)nc(C(Cl)Cl)n1 114%, CC12CCC(C(=O)N(NC(=O)c3ccccc3O)C1=O)C2(C)C (centres undefined) 67.6%, Cc1nnc(N/N=C/c2ccccn2)[nH]c1=O 117%, COc1ccccc1C1C2=C(COC2=O)Nc2cc3c(cc21)OCO3 (centres undefined) 98.1%, COc1cc(N=Cc2c(O)[nH]c3ccccc23)cc(OC)c1OC 81%, CCOc1ccc2nc(N(CCCN(C)C)C(=O)c3ccc(C(=O)c4ccccc4)cc3)sc2c1 90.2%, COc1ccc(NC(=O)/C(Cl)=C(/Cl)S(=O)Cc2ccc(C)cc2)cn1 (centres undefined) 106%, Clc1ccc(-c2cc(-c3ccccn3)on2)c(Cl)c1 108%, CC(C)n1cnc2c(Nc3cccc(Cl)c3)nc(N(CCO)CCCO)nc21 64.7%, COc1ccc2c3c1O[C@H]1C[C@@H](O)C=C[C@@]31CCN(C)C2 62%, Cc1ccsc1C(=O)OCC(=O)c1cc(C)n(CC2CCCO2)c1C (centres undefined) 79.6%, CC(C)(C)c1ccc(Oc2ccc(N)cc2)cc1 112%, CCCCCCCCn1c2c(c(=N)c3c1CCC3)CCCC2 101%, c1c2c(cc3sc(N4CCCCC4)nc13)OCCO2 107%, COc1ccccc1NC(=O)C1=C(C)Nc2nc3ccccc3n2C1c1cccs1 (centres undefined) 106%, COc1ccc(-c2cn3ccc(C)cc3n2)cc1 92.2%, O=C(NC(Nc1nc2ccc([N+](=O)[O-])cc2s1)(C(F)(F)F)C(F)(F)F)c1ccccc1 94.1%

Reference: PubChem BioAssay AID1813 (Broad Institute, 2009)
